PubChem BioAssay AID651640 (Broad Institute, 2012)
Out of some 350,000 compounds screened, about 6,000 (1.7%) were called active. About 5% were inconclusive and are not listed. Only a selection was taken, and actives are over-represented in it overall. Unmarked numbers belong to inactive results. Cut-off read from the data, not from the text of the source: active = CPE inhibition above about 20% (passing the limit was not always enough); inconclusive = no clear call, values can overlap the other calls; tested in BHK-21 cells.

assay: protection of cells from dengue 2 killing – plate reader, single concentration, primary screen (AID 651640); conditions: DENV2-infected cells, cytopathic effect rescue, at 9.99 µM, stronger effect = higher value;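 note: 0% = median of neutral control wells and 100% = median of positive control wells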

Point of comparison: Cc1noc(C)c1NC(=O)N(C)C[C@@H]1Oc2c(NC(=O)C3CCCCC3)cccc2C(=O)N([C@H](C)CO)C[C@@H]1C, CPE inhibition -0.956%. Against it:
- CNC(=O)C[C@@H]1CC[C@@H]2[C@@H](COc3ccc(NC(=O)c4ccc(F)cc4)cc3C(=O)N2C)O1 — lower, -2.03%
- C[C@@H]1CN([C@@H](C)CO)C(=O)c2cccc(NC(=O)CCCCCC(=O)Nc3ccccc3N)c2O[C@H]1CN(C)C(=O)Nc1ccccc1 — higher, 4.08%
- C[C@H]1CN([C@@H](C)CO)C(=O)c2cccc(NC(=O)Nc3ccccc3)c2O[C@H]1CN(C)C(=O)Nc1cccc2ccccc12 — higher, 3.97%
- Cc1noc(C)c1NC(=O)Nc1cccc2c1O[C@H](CN(C)C(=O)Nc1c(C)noc1C)[C@@H](C)CN([C@@H](C)CO)C2=O — lower, -1.85%
- COCC(=O)N1[C@H](CO)[C@H](c2ccccc2C2=CCCCC2)[C@@H]1C#N — higher, 5.95%
- C[C@H]1CN([C@@H](C)CO)C(=O)c2cccc(NC(=O)Nc3ccc(C(F)(F)F)cc3)c2O[C@H]1CN(C)CC1CCCCC1 — lower, -8.84%
- CC(=O)N1[C@H](CN(C)S(=O)(=O)c2ccccc2)[C@H](c2ccccc2)[C@@H]1CO — higher, 15.4%
- COc1cccc(S(=O)(=O)N(C)C[C@@H]2Oc3cc(C4=CCCCC4)ccc3S(=O)(=O)N([C@H](C)CO)C[C@H]2C)c1 — higher, 2.02%
- O=C(COc1ccc2c3c(c(=O)oc2c1)CCCC3)NCC(O)c1ccccc1 (stereo not drawn) — higher, 3.96%
- O=C(COc1ccc2c3c(c(=O)oc2c1)CCC3)NC1CCCCC1 — higher, 2.16%
- COC(=O)C1=C(C)N(Cc2cccc(C(F)(F)F)c2)C(=NCc2ccccc2)NC1c1ccccc1C(F)(F)F (stereo not drawn) — lower, -6.35%
- COC(=O)C1=C(C)N(Cc2cccc(C(F)(F)F)c2)C(=NCc2cccc(C(F)(F)F)c2)NC1c1ccccc1C(F)(F)F (stereo not drawn) — higher, 19.7%
- Cc1noc(C)c1NC(=O)Nc1ccc2c(c1)C(=O)N([C@H](C)CO)C[C@H](C)[C@H](CN(C)C(=O)C1CCCCC1)OCCCC[C@@H](C)O2 — lower, -8%
- CCN1[C@@H]2c3ccc(C4=CCCC4)c(=O)n3C[C@@H]2[C@@H](CO)[C@@H]1C(=O)NCc1ccccn1 — lower, -1.73%
- O=C(Cc1ccccn1)N[C@@H]1CC[C@H](CCn2cc(-c3ccc(F)cc3)nn2)O[C@@H]1CO — lower, -1.64%
- COCC(=O)Nc1ccc2c(c1)[C@@H]1C[C@H](CC(=O)NCc3ccc(Cl)cc3)O[C@H](CO)[C@@H]1O2 — higher, 2.48%
- O=C(NC1CCCCC1)C1CC(=O)N(CCc2ccccc2)C1 (stereo not drawn) — lower, -1.18%
- O=C(NCCCN1CCCCC1)C1CC(=O)N(CCc2ccccc2)C1 (stereo not drawn) — higher, 4.06%
- CCCN1C[C@@H](C)[C@@H](OC)CN(C)C(=O)c2cc(NC(=O)c3ccccc3)ccc2OC[C@H]1C — lower, -10.4%
- CC1(C(=O)NCc2ccco2)Cc2c(-c3ccc4c(c3)OCO4)ccnc2O1 (stereo not drawn) — higher, 7.65%
- COc1ccc(NC(=O)C2(C)Cc3c(-c4cccc(NC(C)=O)c4)ccnc3O2)cc1 (stereo not drawn) — lower, -2.95%
- COCC#Cc1cnc2c(c1)C(=O)N([C@@H](C)CO)C[C@@H](C)[C@@H](CN(C)C(=O)Nc1ccccc1OC)O2 — higher, 8.53%
- CCN1CCN(C(=O)N(Cc2ccc(Cl)cc2)S(=O)(=O)c2ccc(C)cc2)CC1 — lower, -3.82%
- CN1CCN(CC(=O)Nc2cccc([N+](=O)[O-])c2)CC1 — lower, -4.21%
- Cc1ccccc1-c1ccc2c(c1)O[C@@H](CN(C)Cc1ccncc1)[C@@H](C)CN([C@H](C)CO)S2(=O)=O — higher, 7.62%
- CN(C)c1ccc2c(c1)[C@H]1C[C@H](CC(=O)O)O[C@H](CO)[C@H]1O2 — higher, 0.102%
- C[C@@H]1CN([C@@H](C)CO)C(=O)c2cccc(NC(=O)c3ccc(-c4nccs4)cc3)c2O[C@H]1CN(C)Cc1ccc(Cl)c(Cl)c1 — lower, -8.98%
- Cc1ccc(C(=O)N2CCN(S(=O)(=O)N3CCOCC3)CC2)cc1 — lower, -4.28%
- Cc1ccc(C(=O)Oc2ccc(C(=S)N3CCOCC3)cc2)cc1 — higher, 12.3%
- C[C@@H]1CCCCO[C@H](CN(C)Cc2ccc(Cl)c(Cl)c2)[C@H](C)CN([C@@H](C)CO)C(=O)c2cc(NC(=O)CCC(F)(F)F)ccc2O1 — higher, 2.84%
- C[C@H](NC(=O)C[C@H]1CC[C@H]2[C@@H](COC[C@H](O)CN2C(=O)Nc2cc(Cl)cc(Cl)c2)O1)c1ccccc1 — lower, -1.1%
- CC/C=C/C(=O)N1CC2(CC(c3cccc(NC(=O)CC)c3)=NO2)C[C@H]1C(N)=O (stereo partly drawn) — lower, -7.83%
- C/C=C\C=C\C(=O)N1CC2(CC(c3cccc(NC(=O)/C(C)=C\C)c3)=NO2)C[C@H]1C(N)=O (stereo partly drawn) — higher, 11.7%
- C[C@@H]1CN([C@H](C)CO)C(=O)c2cc(C3=CCCCC3)cnc2O[C@@H]1CN(C)C(=O)c1ccc2c(c1)OCO2 — lower, -7.8%
- COc1ccc(S(=O)(=O)N(C)C[C@H]2OCCCC[C@@H](C)Oc3ccc(NC(=O)c4ccncc4)cc3C(=O)N([C@H](C)CO)C[C@@H]2C)cc1 — lower, -4.42%
- CC(C)NC(=O)Nc1ccc2c(c1)C(=O)N([C@H](C)CO)C[C@@H](C)[C@@H](CN(C)S(=O)(=O)c1cccs1)OCCCC[C@@H](C)O2 — higher, -0.241%
- C[C@@H]1CN([C@H](C)CO)C(=O)c2cc(NC(=O)c3ccccc3)ccc2O[C@@H](C)CCCCO[C@H]1CN(C)S(=O)(=O)c1ccccc1 — lower, -7.35%
- C[C@@H]1CCCCO[C@H](CN(C)S(=O)(=O)c2cccs2)[C@@H](C)CN([C@H](C)CO)C(=O)c2cc(NC(=O)Nc3ccccc3)ccc2O1 — higher, 9.31%
- COC(=O)C[C@@H]1C[C@H]2c3cc(NC(=O)NC4CCCC4)ccc3O[C@H]2[C@H](CO)O1 — higher, 0.692%
- CC(C)CC#Cc1ccc2c(c1)O[C@H](CN(C)C(=O)Cc1cccnc1)[C@H](C)CN([C@@H](C)CO)S2(=O)=O — higher, -0.534%
- CO[C@@H]1CN(C)C(=O)c2ccc(NC(=O)Nc3ccccc3)cc2OC[C@H](C)N(C(=O)CC2CC2)C[C@@H]1C — lower, -5.7%
- COC(=O)C[C@@H]1C=C[C@@H](NS(=O)(=O)c2cccc(OC)c2)[C@@H](CO)O1 — higher, 1.84%
- COc1cccc(S(=O)(=O)N[C@H]2C=C[C@@H](CC(=O)NCc3ccc(F)cc3)O[C@@H]2CO)c1 — higher, 3.36%
- COc1cccc(S(=O)(=O)N[C@H]2C=C[C@@H](CC(=O)NCc3ccccc3)O[C@@H]2CO)c1 — lower, -4.65%
- COc1ccccc1S(=O)(=O)N[C@H]1CC[C@@H](CC(=O)NCc2cc(F)cc(F)c2)O[C@H]1CO — lower, -1.83%
- COc1ccc2c3c([nH]c2c1)[C@H](CO)N(C(=O)NC1CCCC1)CC31CN(C(=O)Nc2cccc(F)c2)C1 — higher, 9.59%
- COc1ccc(NC(=O)Nc2ccc3c(c2)C(=O)N([C@@H](C)CO)C[C@@H](C)[C@H](CN(C)C(=O)NC(C)C)OCCCC[C@H](C)O3)cc1 — higher, 3.37%
- Cc1ccc(S(=O)(=O)Nc2ccc3c(c2)C(=O)N(C)[C@H]2CC[C@H](CC(=O)O)O[C@H]2CO3)cc1 — higher, 4.91%
- O=C(NCCCCc1ccccc1)C1CC(c2ccc([N+](=O)[O-])cc2)=NO1 (stereo not drawn) — higher, 15.1%
- COc1ccc(CNC(=O)C2CCCC2)cc1 — lower, -2.88%
- COc1ccc(C2=NOC(Cn3nc(C(=O)NCc4ccc5c(c4)OCO5)cc3-c3ccccc3)C2)cc1 (stereo not drawn) — higher, 10.2%
- O=C(NCc1cc(F)cc(C(F)(F)F)c1)C1CCC(=O)N(C2CCCC2)C1 (stereo not drawn) — higher, 0.846%

For Cc1noc(C)c1NC(=O)N(C)C[C@@H]1Oc2c(NC(=O)CCCCCC(=O)Nc3ccccc3N)cccc2C(=O)N([C@H](C)CO)C[C@@H]1C, the CPE inhibition was 57.6% (active).
For C[C@@H]1CN([C@@H](C)CO)C(=O)c2cccc(NC(=O)CCCCCC(=O)Nc3ccccc3N)c2O[C@H]1CN(C)C(=O)Nc1cccc2ccccc12, the CPE inhibition was 20.8% (active).
With NC(=O)C1CCN(C(=O)COc2ccc3c4c(c(=O)oc3c2)CCC4)CC1 the CPE inhibition was 68.3% (active).
For COC(=O)C1=C(C)N(Cc2cccc(C(F)(F)F)c2)C(=NCc2ccccc2)NC1c1ccc(Cl)cc1 (stereo not drawn), the CPE inhibition was 27.3% (active).
With Cc1ccc(CCN2CC(C(=O)NCCc3ccccc3)CC2=O)cc1 (stereo not drawn) the CPE inhibition was 34.2% (active).
In the case of CC(=O)Nc1cccc(-c2ccnc3c2CC(C)(C(=O)NCc2ccco2)O3)c1 (stereo not drawn), the CPE inhibition is reported as 32.1% (active).
In the case of Cc1ccc(S(=O)(=O)N(Cc2cccc([N+](=O)[O-])c2)C(=O)N2CCN(C)CC2)cc1, the CPE inhibition is reported as 56.8% (active).
For Cc1ccc(C(=O)C(=S)N2CCOCC2)cc1, the CPE inhibition was 41.4% (active).
With C/C=C(\C)C(=O)N1CC2(CC(c3cccc(NC(=O)CCCCC)c3)=NO2)C[C@@H]1C(N)=O (stereo partly drawn) the CPE inhibition was 85.8% (active).
With COc1ccc(S(=O)(=O)N(C)C[C@@H]2OCCCC[C@@H](C)Oc3ccc(NC(=O)c4ccccc4)cc3C(=O)N([C@@H](C)CO)C[C@H]2C)cc1 the CPE inhibition was 53.6% (active).
In the case of C[C@@H]1CCCCO[C@H](CN(C)S(=O)(=O)c2cccs2)[C@H](C)CN([C@H](C)CO)C(=O)c2cc(NC(=O)c3ccccc3)ccc2O1, the CPE inhibition is reported as 56.2% (active).
In the case of COc1cccc(S(=O)(=O)N[C@H]2C=C[C@H](CC(=O)NCc3ccc(Cl)cc3)O[C@@H]2CO)c1, the CPE inhibition is reported as 23.8% (active).
With COc1ccccc1S(=O)(=O)N[C@@H]1C=C[C@H](CC(=O)NCc2cccc(F)c2)O[C@H]1CO the CPE inhibition was 41.8% (active).
For O=C(NCc1cc(C(F)(F)F)cc(C(F)(F)F)c1)C1CC(c2cccc(F)c2)=NO1 (stereo not drawn), the CPE inhibition was 23.7% (active).
In the case of COc1ccc(CNC(=O)C2CC(c3ccc(C(F)(F)F)cc3)=NO2)cc1 (stereo not drawn), the CPE inhibition is reported as 87.8% (active).
